Results filed as inconclusive are left out. Where a call stands in place of a potency, no number is given. Activity calls are given as the source filed them. Calls come from the whole dose curve; as a rule, active = well fitted inhibition curve with a large enough effect; inconclusive = small, poorly fitted or top-dose-only effect; inactive = no such curve, though single readings can be large or run the other way.
Assay: Primary qHTS for inhibitors of nuclear receptor binding SET domain protein 2 (NSD2) in an RCH-ACV wild type WT cells (2C) (AID 1645877); note: nearly all actives have a fitted effect of over 70% in size
Details: RCH-ACV (leukaemia line) NSD2 WT (2C) viability, CellTiter-Glo, 72 h; series mostly up to 44.9 µM
Description: Assay Provider: Jonathan D. Licht, MD
University of Florida College of Medicine, Gainesville, FL
Mutations in epigenetic regulators are common in relapsed pediatric acute lymphoblastic leukemia (ALL). Here, we uncovered the mechanism underlying the relapse of ALL driven by an activating mutation of the NSD2 histone methyltransferase (p.E1099K). […] Correction of this mutation restored glucocorticoid sensitivity. The transcriptional response to glucocorticoids was blocked in NSD2 mutant cells due to depressed glucocorticoid receptor (GR) levels and the failure of glucocorticoids to autoactivate GR expression. […] Pre-treatment of NSD2 p.E1099K cell lines and PDX samples with PRC2 inhibitors reversed glucocorticoid resistance in vitro and in vivo.
High-throughput drug screening of isogenic RCH-ACV cell lines was performed at the National Center for Advancing Translational Science (NCATS), National Institutes of Health as previously described (1). Briefly, isogenic RCH-ACV NSD2 p.E1099K mutant (9B) and WT cells (2C) were plated at 500 cells/well in a 1536-well plate with a 72-hour incubation with compounds prior to addition of CellTiter-Glo to assess cell viability. NCATS libraries screened include: NPC, MIPE 5.0, Kinase and NPACT. To determine compound activity in the qHTS assay, the concentration-response data for each sample was plotted and modeled by a four-parameter logistic fit yielding IC50 and efficacy (maximal response) values. The area under the curve (AUC) of the dose-response curve ensures both efficacy (magnitude of cell killing) and potency (concentration that elicits cell killing) are accounted for in the analysis of activity.
1. Tobie D Lee, Olivia W Lee, Kyle R Brimacombe, Lu Chen, Rajarshi Guha, Sabrina Lusvarghi, Bethilehem G Tebase, Carleen Klumpp-Thomas, Robert W Robey, Suresh V Ambudkar, Min Shen, Michael M Gottesman, Matthew D Hall. A High-Throughput Screen of a Library of Therapeutics Identifies Cytotoxic Substrates of P-glycoprotein. Mol Pharmacol. 2019, Nov;96(5):629-640.

Row | Structure (SMILES) | Potency | outcome | activity change, negative = cell killing
1 | CCc1c(C(=O)C(N)=O)c2c(OCC(=O)OC)cccc2n1Cc1ccccc1 | inactive | – | –
2 | COC1CC(OC2CCC3(C=O)C(CCC4C3CCC3(C)C(C5=CC(=O)OC5)CCC43O)C2)OC(C)C1OC1OC(CO)C(O)C(O)C1O (stereo not given) | 153 nM (active) | – | –
3 | CC[C@H]1CN2CC[C@H]1C[C@@H]2[C@@H](O)c1ccnc2ccc(OC)cc12 | inactive | – | –
4 | CCCCCCn1c(=O)c(C(=O)Nc2ccc(C(=O)OCCC)cc2)c(O)c2ccccc21 | – | inactive [at 9.23 µM] | –
5 | CCN1C[C@]2(COC)[C@H](O)C[C@H](OC)[C@]34[C@@H]5C[C@]6(O)[C@H](OC(=O)c7ccccc7)[C@@H]5[C@@](O)([C@H]([C@H](OC)[C@H]23)[C@@H]14)[C@@H](O)[C@@H]6OC | inactive | – | –
6 | CO[C@@H]1[C@H](O)[C@@H](O[C@@H]2C[C@H]3CC[C@@H]4C(CC[C@]5(C)[C@@H](C6=CC(=O)OC6)CC[C@]45O)[C@@]3(C)[C@H](O)C2)O[C@H](C)[C@@H]1O[C@@H]1O[C@H](CO)[C@@H](O)[C@H](O)[C@H]1O (stereo not given in full) | 304 nM (active) | – | –
7 | CCC(C)(C#N)O[C@@H]1O[C@H](CO)[C@@H](O)[C@H](O)[C@H]1O (stereo not given in full) | inactive | – | –
8 | CCc1[nH]c2ccc(OC)cc2c1CCN(C)C | inactive | – | –
9 | C/C=C(\C)C(=O)OC1C(C)OC(OC2C(C)OC(OC3CCC4(C)C(=CCC5C4CCC4(C)C(C(C)OC6OC(COC7OC(CO)C(O)C(O)C7O)C(O)C(O)C6O)CCC54O)C3)CC2OC)C(O)C1OC (stereo not given) | – | – | -10% [at 9.23 µM] (inactive)
10 | N#CC(OC1OC(COC2OC(CO)C(O)C(O)C2O)C(O)C(O)C1O)c1ccccc1 (stereo not given) | inactive | – | –
11 | COc1ccc2c(c1)/C(=C/c1cnc[nH]1)C(=O)N2 | 18400 nM (active) | – | –
12 | COC(=O)[C@@]12C(=O)C(C)C(=O)[C@]1(C)C(C)=C[C@H]1[C@]3(C=O)CC[C@H](OC(C)=O)C(C)(C)[C@H]3CC[C@@]12C (stereo not given in full) | inactive | – | –
13 | CC12CCC3C(CCC4(O)CC(O)CCC34C=O)C1(O)CCC2C1=CC(=O)OC1 (stereo not given) | 515 nM (active) | – | –
14 | OCCCCC#Cc1cncc(OC[C@@H]2CCN2)c1 | inactive | – | –
15 | CN1C(=O)N(c2ccc(C#N)c(C(F)(F)F)c2)C(=O)[C@]1(CO)c1ccccc1 | inactive | – | –
16 | O=C1C[C@@H]2OCC=C3CN4CC[C@]56c7ccccc7N1[C@H]5[C@H]2[C@H]3C[C@H]46 | inactive | – | –
17 | CC(=O)OC1CC(O)C2(C)C(CC(OC(C)=O)C3(C)C2CCC2(C)C(c4ccoc4)C(=O)C4OC423)C1(C)C (stereo not given) | inactive | – | –
18 | COC1=CC(=O)O[C@@H](/C=C/c2ccccc2)C1 | inactive | – | –
19 | Clc1ccc(N2C[C@H]3CC[C@@H](C2)N3)nn1 | inactive | – | –
20 | CC1=C2C(=O)C3[C@@H](CC=C4C[C@@H](O)CC[C@@]43C)[C@@H]2CC[C@]12O[C@@H]1C[C@H](C)CN[C@H]1[C@H]2C (stereo not given in full) | inactive | – | –

Row | Structure (SMILES) | Potency | outcome | activity change, negative = cell killing
21 | COc1cc(C)[nH]c(=O)c1CNC(=O)c1c(C)n([C@H](C)C2CCOCC2)c2ccccc12 | inactive | – | –
22 | Cc1cn(C[C@H](N)C(=O)O)c(=O)n(Cc2cc(-c3ccccc3)sc2C(=O)O)c1=O | inactive | – | –
23 | CC(CCc1ccc(O)cc1)O[C@@H]1O[C@H](CO[C@H]2OC[C@](O)(CO)[C@H]2O)[C@@H](O)[C@H](O)[C@H]1O (stereo not given in full) | inactive | – | –
24 | CN1CCCC1CCOC(c1cc2nccc(C(=O)O)c2[nH]1)c1ccccc1Cl (stereo not given) | inactive | – | –
25 | C=C[C@H]1CN2CC[C@H]1C[C@@H]2[C@@H](O)c1ccnc2ccccc12 | inactive | – | –
26 | CC(C)[C@@H](CN1CC[C@@](C)(c2cccc(O)c2)[C@@H](C)C1)NC(=O)[C@H]1Cc2ccc(O)cc2CN1 | 14500 nM (active) | – | –
27 | CCN1C[C@]2(OC(=O)c3ccccc3NC(C)=O)CC[C@H](OC)[C@@]34[C@@H]2C[C@@H]([C@@H]13)[C@@]1(O)C[C@H](OC)[C@H]2C[C@@H]4[C@]1(O)[C@H]2OC | inactive | – | –
28 | CC(C)=C1CC[C@]23CO[C@H](C2)[C@@](O)(C(=O)O)CCC13 (stereo not given in full) | inactive | – | –
29 | O=C(O)c1ccnc2cc(C(OCCN3CCCCC3)c3ccccc3Cl)[nH]c12 (stereo not given) | inactive | – | –
30 | O=C(N1CCOCC1)N1CCN(c2ccc(Cl)cc2)CC1 | inactive | – | –
31 | COC1C(O)C(OC2CCC3(C=O)C(CCC4C3CCC3(C)C(C5=CC(=O)OC5)CCC43O)C2)OC(C)C1OC1OC(CO)C(O)C(O)C1O (stereo not given) | 342 nM (active) | – | –
32 | COC1CC(O[C@H]2CC[C@]3(C=O)C4CC[C@]5(C)[C@@H](C6=CC(=O)OC6)CC[C@]5(O)[C@@H]4CC[C@]3(O)C2)OC(C)C1O[C@@H]1O[C@H](CO)[C@@H](O)[C@H](O)[C@H]1O (stereo not given in full) | 85.8 nM (active) | – | –
33 | COC1=CC(=O)O[C@@H](CCc2ccccc2)C1 | inactive | – | –
34 | COc1cc(CCNCc2ccccc2O)c(OC)cc1C#N | inactive | – | –
35 | C[C@]12CC[C@H]3[C@@H]([C@H](O)CC4=CC(=O)CC[C@@]43C)[C@@H]1CC[C@@H]2O | inactive | – | –
36 | C[CH2][Hg][S]c1ccccc1C(=O)O | 841 nM (active) | – | –
37 | CC(=O)c1c(O)c(C)c(O)c(Cc2c(O)c3c(c(C(=O)/C=C/c4ccccc4)c2O)OC(C)(C)C=C3)c1O | inactive | – | –
38 | CCC(C)(OC(C)=O)C(=O)O[C@H]1[C@H](OC(C)=O)C[C@@H]2[C@@](C)([C@@H]3C[C@H]4C=CO[C@H]4O3)[C@H](C)C[C@H](OC(C)=O)[C@@]2(COC(C)=O)[C@@]12CO2 (stereo not given in full) | inactive | – | –
39 | C1=C2CCCN[C@H]2[C@@H]2C[C@H]1[C@H]1CCCCN1C2 | inactive | – | –
40 | CC(N)Cc1c[nH]c2ccccc12 (stereo not given) | inactive | – | –

From PubChem BioAssay (NCATS)
